Screens: PubChem, SRMLSC
PMK inhibit: S. pneumoniae PMK inhibition; AID 539; inhibition, % at 10 µM; purified PMK, PK/LDH-coupled NADH absorbance 340 nm; actives 0.49% (n = 65,000);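 active means top-ranked compounds by inhibition in the single 10 µM screen, taking a fixed number of the strongest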;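 further: 0% = full reaction with DMSO carrier and 100% = background rate without enzyme reaction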
NADH enzymes: inhibition of NAD/NADH coupling enzymes, library profiling | AID 774 | coupled PK/LDH NADH assays, four targets | actives 0.02% (n = 65,000) | IC50, µM (doses to about 10 µM), inactives show at the top dose inhibition;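 active means single-dose screening hits from any of four coupled enzyme assays that gave an IC50 when retested across doses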;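 further: the DPM-DC format reads NADH fluorescence rather than 340 nm absorbance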
Spn MK inh: blocks S. pneumoniae mevalonate kinase; purified MK, PK/LDH-coupled NADH absorbance 340 nm; inhibition, % at 10 µM; actives 0.48% (n = 65,000);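 active means ranked among the strongest by inhibition in the single 10 µM screen, a fixed top-ranked set picked for dose follow-up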
Fluor 339 460: intrinsic fluorescence of library compounds, ex339/em460 – biochemical, MLSMR library, data from DPM-DC assay, artefact control, profiling panel; actives 5.5% (n = 65,000); fluorescence fold increase at 10 µM; compound autofluorescence, ex339/em460 nm, NADH buffer; hits give high values; 1 = no-compound wells, NADH background;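 active means at 10 µM, mean starting fluorescence two-fold or more over control wells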;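 further: signal is the first read of a kinetic run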
A340 absorber: compound absorbs light at 340 nm; compound absorbance at 340 nm, fold over control; 65,000 tested, under 10 active; fold change at 10 µM;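 active means at 10 µM dose, initial 340 nm absorbance at least 2 fold that of control wells; inactive means change under 2 fold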;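 further: initial absorbance extrapolated from kinetic A340 decline of NADH oxidation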
Spn DPM-DC inh: S. pneumoniae DPM-DC inhibition; AID 556; actives 0.49% (n = 65,000); calls only at 10 µM; purified DPM-DC, PK/LDH coupled NADH fluorescence;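 active means the 320 compounds with the highest percent inhibition in the single-dose primary screen, excluding strongly autofluorescent ones, cut at about 32% in these data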;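 further: kinetic rate of NADH fluorescence loss reporting ADP formed by the decarboxylase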
* marks the source's active call; other numbers are inactive results; i = inactive; . = no result given; + = active, no number. In the library only some 6.8% were active in any assay of this set; here they are far more common.

SMILES | PMK inhibit | NADH enzymes | Spn MK inh | Fluor 339 460 | A340 absorber | Spn DPM-DC inh
COc1cccc(CSc2nnc(-c3ccco3)n2C)c1 | 1 | 1% | 2 | 1.1 | 1.1 | i
c1ccc(-c2oc3ncnc(NCCN4CCOCC4)c3c2-c2ccccc2)cc1 | 4 | 5% | 2 | 2* | 1 | i
COc1ccc(-c2cn3cc(C)ccc3n2)cc1OC | 0 | 2% | 0 | 2.5* | 1 | .
CCC1(C)Cc2ccccc2-c2nc(NCCO)n(-c3ccccc3)c(=O)c21 (configuration not stated) | 2 | 7% | 12 | 2.3* | 1.1 | .
O=C(O)C1CCN(c2nc(-c3ccccc3)nc3c2oc2ccccc23)CC1 | 6 | 5% | 10 | 1.2 | 1.1 | i
COc1cccc(CNC(=O)C2CCCN(c3nn4c(=O)cc(C)nc4s3)C2)c1 (configuration not stated) | 27* | 9% | 0 | 1.1 | 1 | i
Cc1cc(C)c(C#N)c(SCC(=O)Nc2nnc(-c3ccccc3)s2)n1 | 0 | 4% | 8 | 2.1* | 1.1 | .
Cc1ccc(-c2nnn(CC(=O)N(Cc3ccccc3)C(C(=O)NC3CCCC3)c3ccncc3)n2)o1 (configuration not stated) | 5 | 2% | 0 | 1.1 | 1 | i
NC(=O)NC(Cc1ccccc1)C(=O)NCC1(N2CCCCC2)CCCCC1 (configuration not stated) | 19 | 7% | 3 | 1.1 | 0.98 | i
Fc1ccc(-c2nn3c(C4COc5ccccc5O4)nnc3s2)cc1 (configuration not stated) | 6 | 5% | 8 | 1.1 | 0.99 | i
O=C1N(CC(=O)N2CCc3ccccc32)CCN1Cc1ccccc1Cl | 6 | 3% | 4 | 1.1 | 1.1 | i
COC(=O)C1=CN(CC2CCCO2)C=C(C(=O)OC)C1c1ccsc1 (configuration not stated) | 12 | 9% | 6 | 2.1* | 1.1 | .
O=c1c2ccccc2sn1-c1cc(S(=O)(=O)N2CCOCC2)ccc1N1CCOCC1 | 17 | 62% | 95* | 1.2 | 1 | +
CCOc1ccc(N(CC(=O)NCc2cccc(OC)c2)S(=O)(=O)c2c(C)noc2C)cc1 | 19 | 5% | 6 | 1 | 0.98 | i
CCOc1ccc(S(=O)(=O)Nc2ccccc2SC)c2cccnc12 | 0 | 1% | 3 | 1.2 | 1.1 | i
CCN(CC)C(=O)C1CCCN(C/C=C/c2ccccc2)C1 (configuration not stated) | 14 | 20% | 47* | 1.1 | 1.1 | i
CCCCCCn1cnc2c(c1=O)c1nc3ccccc3nc1n2Cc1cccs1 | 5 | 6% | 3 | 2.3* | 1.1 | i
CCN1CCN(c2cc(C)c3cc(NC(=O)c4cnccn4)ccc3n2)CC1 | 4 | 2% | 2 | 1 | 1.2 | i
CCc1c(C)c2ccc(OCC(=O)OC(C)C)c(C)c2oc1=O | 4 | 8% | 12 | 3.6* | 1.1 | .
CSC1=Nc2sc3c(c2C2=NCCN12)CC(C)(C)OC3 | 7 | 5% | . | 1.1 | 1.1 | i
COc1ccc(NC(=O)c2oc3cc(C)c(C)cc3c2C)c(OC)c1 | 4 | 4% | 4 | 3.8* | 1.1 | .
CCOC(=O)C(NC(=O)c1ccccc1)=C1C=C(C)OC(C)=C1 | 5 | 3% | 5 | 1.1 | 1.2 | i
COC(=O)c1sc(N2C(=O)C(O)=C(C(=O)c3ccc(C)o3)C2c2ccc(F)cc2)nc1C (configuration not stated) | 4 | 3% | 14 | 1.1 | 1 | i
CCOCCCn1c(=NC(=O)c2cccnc2)c(C(=O)OCC)cc2c(=O)n3ccccc3nc21 | 10 | 9% | 8 | 3.6* | 1.1 | .
Nc1ccc(Cl)cc1/C(=N/O)c1ccccc1 | 0 | 3% | 2 | 1 | 1 | i
SMILES | PMK inhibit | NADH enzymes | Spn MK inh | Fluor 339 460 | A340 absorber | Spn DPM-DC inh
Nc1nc(C2CC2)c(Sc2sc(N)nc2C2CC2)s1 | 12 | 4% | 0 | 1.2 | 1 | i
CCOC(=O)N1CCN(c2cc(C)nc3nc(C)nn23)CC1 | 4 | 5% | 5 | 2.1* | 1 | .
CC(=O)c1c(C)nc2nonc2c1N | 16 | 5% | 0 | 2* | 0.99 | i
CCOC(=O)c1oc2ccccc2c1NC(=O)c1ccccc1OC | 13 | 6% | 5 | 1.5 | 1 | i
Nc1nc(N)c2sc3nc4c(cc3c2n1)CCC4 | 0 | 13% | 4 | 3.2* | 1.1 | +
O=C1NCCN1C(=O)C12CC3CC(CC(C3)C1)C2 | 10 | 3% | 0 | 1.1 | 1 | i
O=C(CN1CCC(O)(c2ccc3c(c2)OCO3)CC1)OC1CCCCC1 | 13 | 3% | 6 | 1 | 0.97 | i
COC(=O)c1cnn2c3c(c(C)nc12)CCCC3 | 24 | 14% | 3 | 4.8* | 0.99 | .
N#Cc1c(-c2cccs2)cc(-c2ccccn2)nc1N | 13 | 10% | 6 | 3.8* | 1 | .
Cc1nc2oc3ccccc3c(=O)c2c(=O)n1Cc1ccccc1 | 5 | 4% | 8 | 1.1 | 0.98 | i
Cc1ccc2c(COC(=O)c3cnc(C)cn3)cc(=O)oc2c1 | 9 | 3% | 1 | 1.1 | 1.1 | i
CCN(CC)c1nc2ccccc2n2cnnc12 | 18 | 18% | 3 | 1.1 | 1.1 | +
Cc1occc1C(=O)Nc1sc2c(c1C(N)=O)CCCCC2 | 2 | 2% | 1 | 1.2 | 1.1 | i
Cc1cccn2c(=O)c3cc(C(=O)NC(C)c4ccccc4)c(=N)n(CCCn4ccnc4)c3nc12 (configuration not stated) | 6 | 3% | 0 | 3.8* | 1.1 | .
COC(=O)c1[nH]c2ccccc2c1NC(=O)CN1CCN(C/C=C/c2ccccc2)CC1 | 13 | 9% | 11 | 1.8 | 1 | i
Cn1c2ccccc2c2c(C(=O)NCC3CCCO3)cn(C3CCCC3)c(=O)c21 (configuration not stated) | 16 | 11% | 5 | 2.1* | 1.1 | .
CCCS(=O)(=O)N1CCN(Cc2ccccc2OCC)CC1 | 0 | 0% | 0 | 1.1 | 1.1 | i
CCOC(=O)CSc1nc(N)c(C#N)c(-c2ccc(OC)cc2)c1C#N | 7 | 7% | 13 | 1.1 | 1 | i
CCOc1cc(-c2nc3ccccn3c2NCC2CCCO2)ccc1O (configuration not stated) | 15 | 4% | 14 | 3* | 1 | .
CCOC(=O)CC(=O)CSc1ccc2nnc(-c3ccc(C)cc3)n2n1 | 11 | 18% | 8 | 0.89 | 1 | +
COc1ccc(Br)cc1CNC(=O)C1CCN(S(=O)(=O)N2CCCC2)CC1 | 30* | 12% | 5 | 1.1 | 1 | i
CCc1nc(SCc2cc(Cl)ccc2OC)n[nH]1 | 12 | 2% | 11 | 1 | 1 | i
